Experiments:
Settings in all cases: concentration: 1 μM, replicates: in singlicate; n = 1
[1] = tested on: RIOK1
[2] = tested on: RIOK2
[3] = tested on: RIOK3
[4] = tested on: RIPK1
[5] = tested on: RIPK2
[6] = tested on: RIPK4
[7] = tested on: RIPK5
[8] = tested on: ROCK1
[9] = tested on: ROCK2
[10] = tested on: ROS1
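Further: KINOMEscan kinase panel screen.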

CC(C)c1nc(-c2ccc(F)c(NS(=O)(=O)c3c(F)cccc3F)c2)c(-c2ccnc(Nc3ccc(N4CCOCC4)nc3)n2)s1 [GSK1804250]
%Inh [1]: 30% | %Inh [2]: 13% | %Inh [3]: 84% | %Inh [4]: 0% | %Inh [5]: 97.6% | %Inh [6]: 0% | %Inh [7]: 19% | %Inh [8]: 12% | %Inh [9]: 2% | %Inh [10]: 17%

Cc1ccc(NC(=O)c2cccc(N3CCCCC3)c2)cc1-c1ccc(C(=O)NCC2CC2)cc1 [GSK1917008]
%Inh [1]: 34% | %Inh [2]: 15% | %Inh [3]: 0% | %Inh [4]: 13% | %Inh [5]: 6% | %Inh [6]: 29% | %Inh [7]: 0% | %Inh [8]: 2% | %Inh [9]: 0% | %Inh [10]: 6%

COc1cccc(C2=C(Nc3cccc(O)c3)C(=O)NC2=O)c1 [SB-390771]
%Inh [1]: 49% | %Inh [2]: 0% | %Inh [3]: 17% | %Inh [4]: 0% | %Inh [5]: 18% | %Inh [6]: 22% | %Inh [7]: 3% | %Inh [8]: 3% | %Inh [9]: 5% | %Inh [10]: 0%

O=C(Nc1c(F)cccc1F)c1cc(C(=O)c2ccccc2F)c[nH]1 [GSK1326180]
%Inh [1]: 11% | %Inh [2]: 4% | %Inh [3]: 6% | %Inh [4]: 0% | %Inh [5]: 0% | %Inh [6]: 0% | %Inh [7]: 0% | %Inh [8]: 0% | %Inh [9]: 9% | %Inh [10]: 0%

Cc1ccccc1CC(=O)N1CCc2cc(-c3cn(C)c4ncnc(N)c34)ccc21 [GSK2603346]
%Inh [1]: 8% | %Inh [2]: 31% | %Inh [3]: 100% | %Inh [4]: 100% | %Inh [5]: 63% | %Inh [6]: 0% | %Inh [7]: 69% | %Inh [8]: 10% | %Inh [9]: 14% | %Inh [10]: 2%

Nc1ncnc2scc(-c3ccc(NC(=O)Cc4cc(F)ccc4F)cc3)c12.O=C(O)C(F)(F)F [SB-731254-M]
%Inh [1]: 0% | %Inh [2]: 13% | %Inh [3]: 1% | %Inh [4]: 0% | %Inh [5]: 23% | %Inh [6]: 20% | %Inh [7]: 53% | %Inh [8]: 0% | %Inh [9]: 0% | %Inh [10]: 17%

Cl.Cl.NC(CNC(=O)c1cc(Br)c(-c2ccnc3[nH]ccc23)s1)c1ccccc1 (centres unmarked) [GSK1322949]
%Inh [1]: 100% | %Inh [2]: 88% | %Inh [3]: 98% | %Inh [4]: 21% | %Inh [5]: 0% | %Inh [6]: 34% | %Inh [7]: 18% | %Inh [8]: 99.6% | %Inh [9]: 99.9% | %Inh [10]: 51%

CCNc1nccc(-c2c(-c3ccc(F)cc3)ncn2C2CCN(C)CC2)n1
%Inh [1]: 10% | %Inh [2]: 0% | %Inh [3]: 29% | %Inh [4]: 8% | %Inh [5]: 36% | %Inh [6]: 0% | %Inh [7]: 0% | %Inh [8]: 0% | %Inh [9]: 0% | %Inh [10]: 0%

c1ccc(Oc2ccc(Nc3ccnc4cc(-c5ccc(CN6CCCCC6)o5)ccc34)cc2)nc1 [GW567143]
%Inh [1]: 3% | %Inh [2]: 13% | %Inh [3]: 0% | %Inh [4]: 0% | %Inh [5]: 96.3% | %Inh [6]: 0% | %Inh [7]: 0% | %Inh [8]: 19% | %Inh [9]: 0% | %Inh [10]: 0%

Cc1ccc(C)c(NC(=O)Nc2ccc(C)c(-c3ccc(C(=O)Nc4ccncc4)cc3)c2)c1 [GSK1398473]
%Inh [1]: 38% | %Inh [2]: 48% | %Inh [3]: 0% | %Inh [4]: 42% | %Inh [5]: 8% | %Inh [6]: 11% | %Inh [7]: 7% | %Inh [8]: 0% | %Inh [9]: 0% | %Inh [10]: 0%

CCn1cnc2c(NCc3ccccc3)ncnc21 [SKF-96418]
%Inh [1]: 0% | %Inh [2]: 0% | %Inh [3]: 0% | %Inh [4]: 0% | %Inh [5]: 0% | %Inh [6]: 13% | %Inh [7]: 28% | %Inh [8]: 56% | %Inh [9]: 16% | %Inh [10]: 0%

O=C(Nc1n[nH]c2nc(-c3cccc(O)c3)ccc12)C1CC1 [SB-711805]
%Inh [1]: 53% | %Inh [2]: 11% | %Inh [3]: 59% | %Inh [4]: 14% | %Inh [5]: 5% | %Inh [6]: 37% | %Inh [7]: 7% | %Inh [8]: 2% | %Inh [9]: 0% | %Inh [10]: 0%

Cc1cccc(Nc2nc(N[C@H]3CCCC[C@H]3N)ncc2C(N)=O)c1.Cl [GSK986310]
%Inh [1]: 48% | %Inh [2]: 42% | %Inh [3]: 42% | %Inh [4]: 7% | %Inh [5]: 2% | %Inh [6]: 68% | %Inh [7]: 17% | %Inh [8]: 85% | %Inh [9]: 82% | %Inh [10]: 62%

COc1ccc(C2=C(Nc3cccc(O)c3)C(=O)NC2=O)cc1 [SB-390766]
%Inh [1]: 22% | %Inh [2]: 0% | %Inh [3]: 0% | %Inh [4]: 0% | %Inh [5]: 32% | %Inh [6]: 10% | %Inh [7]: 0% | %Inh [8]: 18% | %Inh [9]: 19% | %Inh [10]: 0%

Cc1nn2c(=O)cc(N3CCO[C@H](C)C3)nc2n1Cc1cccc(Cl)c1Cl [GSK2373693]
%Inh [1]: 39% | %Inh [2]: 39% | %Inh [3]: 5% | %Inh [4]: 2% | %Inh [5]: 61% | %Inh [6]: 19% | %Inh [7]: 0% | %Inh [8]: 73% | %Inh [9]: 5% | %Inh [10]: 0%

CN(c1ccc2c(c1)nc(NCc1ccccc1)n2C)c1ccnc(Nc2ccc(CS(C)(=O)=O)cc2)n1.Cl [GW811603]
%Inh [1]: 50% | %Inh [2]: 0% | %Inh [3]: 44% | %Inh [4]: 100% | %Inh [5]: 0% | %Inh [6]: 49% | %Inh [7]: 24% | %Inh [8]: 20% | %Inh [9]: 47% | %Inh [10]: 57%

Fc1cc(Cl)ccc1Nc1ccnc2cc(-c3ccc(CN4CCOCC4)o3)ccc12 [GW560109]
%Inh [1]: 30% | %Inh [2]: 0% | %Inh [3]: 0% | %Inh [4]: 0% | %Inh [5]: 94.4% | %Inh [6]: 0% | %Inh [7]: 0% | %Inh [8]: 5% | %Inh [9]: 46% | %Inh [10]: 0%

COc1cc(Nc2ccnc3cc(-c4ccncc4)ccc23)cc(OC)c1OC.Cl [GW494610]
%Inh [1]: 39% | %Inh [2]: 11% | %Inh [3]: 0% | %Inh [4]: 0% | %Inh [5]: 83% | %Inh [6]: 0% | %Inh [7]: 0% | %Inh [8]: 31% | %Inh [9]: 14% | %Inh [10]: 16%

CCNC(=O)/C=C/c1n[nH]c2cc(Sc3ccccc3C(=O)NC)ccc12
%Inh [1]: 0% | %Inh [2]: 7% | %Inh [3]: 0% | %Inh [4]: 0% | %Inh [5]: 29% | %Inh [6]: 4% | %Inh [7]: 18% | %Inh [8]: 4% | %Inh [9]: 1% | %Inh [10]: 33%

CNc1nccc(-c2ccc3c(N)n[nH]c3c2)n1 [GSK2206003]
%Inh [1]: 98.2% | %Inh [2]: 85% | %Inh [3]: 82% | %Inh [4]: 8% | %Inh [5]: 0% | %Inh [6]: 41% | %Inh [7]: 0% | %Inh [8]: 52% | %Inh [9]: 62% | %Inh [10]: 22%

Cl.O=C(Nc1ccc(Oc2ccc3[nH]c(NC(=O)c4ccco4)nc3c2)cc1)Nc1cc(C(F)(F)F)ccc1F [GW683134]
%Inh [1]: 1% | %Inh [2]: 7% | %Inh [3]: 0% | %Inh [4]: 86% | %Inh [5]: 43% | %Inh [6]: 6% | %Inh [7]: 0% | %Inh [8]: 78% | %Inh [9]: 23% | %Inh [10]: 3%

COc1cccc(NC(=O)NCCNc2ccnc(Nc3ccc(F)cc3)n2)c1 [GSK1379879]
%Inh [1]: 31% | %Inh [2]: 0% | %Inh [3]: 13% | %Inh [4]: 13% | %Inh [5]: 0% | %Inh [6]: 23% | %Inh [7]: 0% | %Inh [8]: 6% | %Inh [9]: 15% | %Inh [10]: 0%

Cc1cc(-c2c(-c3ccc(F)cc3)ncn2CCCN2CCOCC2)nc(N)n1 [SB-222517]
%Inh [1]: 10% | %Inh [2]: 0% | %Inh [3]: 11% | %Inh [4]: 0% | %Inh [5]: 0% | %Inh [6]: 14% | %Inh [7]: 11% | %Inh [8]: 29% | %Inh [9]: 0% | %Inh [10]: 19%

Cc1cccc(Nc2nc(NCCN)ncc2C(N)=O)c1 [GSK1292139]
%Inh [1]: 89% | %Inh [2]: 3% | %Inh [3]: 90.2% | %Inh [4]: 20% | %Inh [5]: 0% | %Inh [6]: 81% | %Inh [7]: 14% | %Inh [8]: 82% | %Inh [9]: 81% | %Inh [10]: 19%

CCOc1nccc(-c2c(-c3ccc(F)cc3)ncn2C2CCNCC2)n1 [SB-249175]
%Inh [1]: 44% | %Inh [2]: 24% | %Inh [3]: 42% | %Inh [4]: 23% | %Inh [5]: 31% | %Inh [6]: 53% | %Inh [7]: 8% | %Inh [8]: 53% | %Inh [9]: 19% | %Inh [10]: 11%

COc1cc(Nc2nccc(N3CCC(NS(=O)(=O)c4ccc(NC(C)=O)cc4)CC3)n2)cc(OC)c1OC [GSK1379825]
%Inh [1]: 76% | %Inh [2]: 66% | %Inh [3]: 59% | %Inh [4]: 81% | %Inh [5]: 80% | %Inh [6]: 48% | %Inh [7]: 0% | %Inh [8]: 28% | %Inh [9]: 26% | %Inh [10]: 48%

N#CC1(c2cccc(C(=O)Nc3cccc(Oc4ccc5nc(NC(=O)C6CC6)sc5n4)c3)c2)CC1
%Inh [1]: 0% | %Inh [2]: 0% | %Inh [3]: 0% | %Inh [4]: 15% | %Inh [5]: 55% | %Inh [6]: 0% | %Inh [7]: 0% | %Inh [8]: 0% | %Inh [9]: 0% | %Inh [10]: 1%

COc1cc(Nc2nccc(N3CCC(NC(=O)Nc4ccc5c(c4)OCO5)C3)n2)cc(OC)c1OC (centres unmarked) [GSK1379766]
%Inh [1]: 79% | %Inh [2]: 0% | %Inh [3]: 81% | %Inh [4]: 0% | %Inh [5]: 19% | %Inh [6]: 62% | %Inh [7]: 0% | %Inh [8]: 25% | %Inh [9]: 44% | %Inh [10]: 36%

Cn1cc(-c2cnc(N)c3c(-c4ccc5c(c4)CCN5C(=O)Cc4ccccc4)csc23)cn1 [GSK2593074]
%Inh [1]: 33% | %Inh [2]: 0% | %Inh [3]: 6% | %Inh [4]: 100% | %Inh [5]: 96.1% | %Inh [6]: 100% | %Inh [7]: 55% | %Inh [8]: 0% | %Inh [9]: 11% | %Inh [10]: 0%

COc1ccc(NC(=O)c2ccoc2)cc1-c1ccc(C(=O)NCC2CC2)cc1 [GW810437]
%Inh [1]: 8% | %Inh [2]: 1% | %Inh [3]: 5% | %Inh [4]: 0% | %Inh [5]: 4% | %Inh [6]: 34% | %Inh [7]: 14% | %Inh [8]: 36% | %Inh [9]: 0% | %Inh [10]: 0%

Cc1ccc(-c2ccc3occ(-c4ccc(S(C)=O)cc4)c3c2)nn1 (centres unmarked)
%Inh [1]: 0% | %Inh [2]: 10% | %Inh [3]: 0% | %Inh [4]: 0% | %Inh [5]: 0% | %Inh [6]: 0% | %Inh [7]: 0% | %Inh [8]: 6% | %Inh [9]: 0% | %Inh [10]: 0%

COc1cccc2c(-c3ccncc3)c(-c3ccc(F)cc3)nn12 [GW468513]
%Inh [1]: 32% | %Inh [2]: 13% | %Inh [3]: 26% | %Inh [4]: 0% | %Inh [5]: 56% | %Inh [6]: 8% | %Inh [7]: 0% | %Inh [8]: 0% | %Inh [9]: 28% | %Inh [10]: 0%
